# Source: PubChem
# CYP2C19 act: human CYP2C19 activators, primary screen, biochemical, luminescence | Cytochrome P450 2C19 (Homo sapiens), P33261 | recombinant CYP2C19, luciferin-H EGE luminescence; hits give high values; 0 = fully inhibited enzyme, 1 = untreated enzyme | activation factor at 5 µM | 96,000 tested, under 10 active | AID 1025, 2008;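 active = activation factor of at least 2 at 5 µM in the primary screen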;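 also: 0 = wells with 2.5 mM tranylcypromine and 1 = vehicle-only wells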
# PostGolgi ctrl: growth inhibition of yeast control strain, primary screen, counter-screen for post-Golgi transport modulator project | efflux-deficient yeast background strain, growth absorbance A615, 16 h | inhibition, % at 10 µM | hit rate 5% among 98,000 | AID 738, 2007
# CYP2C9 inhib: blockers of cytochrome P450 2C9 activity – biochemical, luminescence, ADME assay, primary screen; inhibition, % at 5 µM; P11712; CYP2C9 Supersomes, luciferin-H conversion; hit rate 20% among 96,000;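 active = blocking of liver enzyme CYP2C9 beyond about 50% at 5 µM, limit read from the data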
# Target sequence (P11712 whole entry, looked up): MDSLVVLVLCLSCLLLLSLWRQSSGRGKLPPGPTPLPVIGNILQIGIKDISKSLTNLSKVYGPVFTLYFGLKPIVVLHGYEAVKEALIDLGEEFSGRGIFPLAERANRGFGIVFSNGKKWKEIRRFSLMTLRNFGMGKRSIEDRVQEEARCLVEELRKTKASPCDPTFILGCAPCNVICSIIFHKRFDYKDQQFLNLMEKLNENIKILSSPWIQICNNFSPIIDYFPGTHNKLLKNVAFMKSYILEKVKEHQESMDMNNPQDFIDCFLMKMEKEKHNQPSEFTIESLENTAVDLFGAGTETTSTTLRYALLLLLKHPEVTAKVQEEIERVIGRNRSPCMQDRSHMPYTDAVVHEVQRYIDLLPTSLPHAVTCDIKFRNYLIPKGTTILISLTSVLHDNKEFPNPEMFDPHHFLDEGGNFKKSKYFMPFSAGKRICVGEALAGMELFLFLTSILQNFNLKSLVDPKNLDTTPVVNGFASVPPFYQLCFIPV
# CYP2C9 activ: human CYP2C9 activators, primary screen, biochemical, luminescence; Cytochrome P450 2C9 (Homo sapiens), P11712; recombinant CYP2C9, luciferin-H conversion; hits give high values; factor 1 = untreated enzyme, 0 = blocked; activation factor at 5 µM; hit rate 1.4% among 96,000; AID 1024, 2008;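 active = activation factor of 2 or more for CYP2C9 at a 5 µM dose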;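 also: 0 = sulfaphenazole-blocked wells and 1 = vehicle-only wells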
# CYP2C19 inh: blockers of cytochrome P450 2C19 activity – biochemical, luminescence, ADME assay, primary screen; P33261; CYP2C19 Supersomes, luciferin-H EGE luminescence, 30 min; inhibition, % at 5 µM; hit rate 21% among 96,000; AID 778, 2007;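 active = CYP2C19 inhibition above a set limit at 5 µM in the primary screen, cut at about 50% in these data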;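 also: plate controls were negative control wells for no effect and 2.5 mM tranylcypromine positive control for full effect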
# PostGolgi yeast: phenotypic screen on post-Golgi transport, primary screen; post-Golgi transport phenotypic cell assay; inhibition, % at 10 µM; hit rate 0.9% among 98,000;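 also: yeast cells grown in 1536-well plates; yeast grown about 18 h at 30C before absorbance read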
# Active calls of the source: *; . = no result shown. In the library only some 32% were active in any assay of this set; here they are far more common. Rule as the data show it, unless noted: active = inhibition above about 30%; inactive = the rest.
SMILES,CYP2C19 act,PostGolgi ctrl,CYP2C9 inhib,CYP2C9 activ,CYP2C19 inh,PostGolgi yeast
COc1ccc2[nH]c(=O)c(CNc3ccccc3)cc2c1,0.9,12.7,1.1,1,9.0,7.4
O=C1Nc2ccccc2C12OCCCCO2,1,9.7,-16.8,1.2,2.2,1.9
Cn1cccc1C(=O)OCC(=O)Nc1ccc2c(c1)CCC2,0.8,4.9,7.1,0.9,20.3,-5.2
CCCCCCSc1nc(O)c(C2OC(=O)c3c2ccc(OC)c3OC)c(=O)n1CC (centres undefined),1.1,-5.8,24.5,0.8,-5.9,21.0
CC(C)CC(C(=O)Nc1oc(-c2ccco2)c(-c2ccco2)c1C#N)N1C(=O)c2ccccc2C1=O (centres undefined),0.3,-2.3,97.8*,0,69.4*,-2.1
CCCOC(=O)c1ccc(NC(=O)c2cc(OC)c(OC)c(OC)c2Br)cc1,0.3,16.6,65.0*,0.3,74.4*,2.1
O=C(NCCc1ccccc1)C1CCCN(S(=O)(=O)c2cccs2)C1 (centres undefined),0.5,6.6,85.5*,0.1,45.4,0.5
CCOc1ccc(C)cc1S(=O)(=O)n1ccnc1,0.6,-2.1,61.4*,0.4,44.4,10.6
COc1cc(C)nc(Oc2ccc(OCc3ccccc3)nn2)n1,0.2,-2.7,30.6,0.7,75.2*,-2.5
N=c1sccn1CC(=O)Nc1ccccc1-c1ccccc1,1.1,-4.6,-22.4,1.2,-13.5,11.2
CCOc1ccc(S(=O)(=O)NCCC2=CCCCC2)c2ccccc12,0.1,15.9,-0.9,1,88.0*,-0.9
O=C(CN1C(=O)CSC1=O)Nc1ccc2c(c1)OCCO2,1.1,22.6,2.1,1,-5.7,-2.4
CC1=C(C(=O)Nc2ccccc2)C(c2ccc3c(c2)OCO3)C2=C(CCCC2=O)N1 (centres undefined),0.3,18.7,52.8*,0.5,66.4*,-5.2
CC(C)OCCCNCc1cccs1,1.1,5.9,-12.2,1.1,-11.3,-14.1
COc1ccc(-c2csc(NC(=O)CCn3cnc4ccccc4c3=O)n2)cc1OC,0.1,17.9,65.9*,0.3,85.4*,3.4
CCC(=O)NC(=S)Nc1cccc(Cl)c1N1CCCCC1,1,44.8*,8.2,0.9,1.5,1.6
CSCCC(NC(N)=O)C(=O)NCc1ccccc1Cl (centres undefined),1,-4.3,-33.3,1.3,3.9,-9.5
Cc1ccc(C(=O)Nc2ccccc2N2CCN(C(=O)C(C)C)CC2)cc1C,0.2,4.3,89.1*,0.1,75.9*,-8.2
Cc1cc(NC(=O)CCC(=O)N(c2cccnc2)C(C(=O)NC2CCCC2)c2ccccc2F)no1 (centres undefined),.,-2.5,.,.,.,16.3
CCC(Oc1cc(Cl)ccc1Cl)C(=O)NN1C(=O)C2C3CCC(C3=C(C)C)C2C1=O (centres undefined),0.7,18.5,-8.9,1.1,30.7,-1.0
Cc1ccc(C(=O)Cn2nnc3ccccc32)cc1C,0.9,-8.6,13.1,0.9,12.5,-8.9
Cc1cccc(Nc2nc(N3CCCC3)nc(N3CCCC3)n2)c1,0.9,38.0*,16.0,0.8,5.0,1.9
COCCNC(=O)CN(c1cccc(OC)c1)S(=O)(=O)c1ccc(C)cc1,0.2,12.7,40.2,0.6,76.0*,4.2
Cc1cccc(-c2onc3ccc(C4(C)OCCO4)cc23)c1,0.1,18.4,93.4*,0.1,88.5*,19.2
CCOC(=O)c1sc2ncn(C(CC)C(=O)OC)c(=O)c2c1C (centres undefined),0.3,0.9,96.0*,0,70.2*,4.7
COc1ccc(-n2c(=S)[nH]c3cc(C(=O)NCCCN4CCCC4=O)ccc3c2=O)cc1,1,2.1,-5.8,1.1,2.0,-6.1
O=C1C2C3C=CC(C3)C2C(=O)N1CCc1ccccc1 (centres undefined),0.1,3.0,35.0,0.7,90.3*,0.3
CCn1nnnc1-c1ccc(OC)c(S(=O)(=O)N2CCCCC2)c1,1,3.5,22.5,0.8,-0.6,1.6
Cc1cc(Cl)ccc1OCC(=O)NC1CCCC1,0,8.9,66.8*,0.3,98.1*,-10.7
Cc1cc(C)nc(SCC(=O)N/N=C/c2cccn2-c2cccc(C(F)(F)F)c2)n1,0.7,7.5,16.8,0.8,32.3,2.1
